Assay results: PubChem BioAssay AID1159580 (chemical genetic matrix, 2015)
The whole screen tested about 5,500 compounds, of which about 2,000 (36%) were called active. Not shown: some 18% with an inconclusive outcome. No stated cut-off is given here; in the data, active means normalized growth mostly below about 0.91 (no sharp cut-off); inconclusive means no clear call, values can overlap the other calls; inactive means mostly above about 0.92. This is one part of the list.

Assay: chemical genetic growth profiling, strain panel (AID 1159580);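 further: tested at 20 µM; growth read once vehicle control cultures reached saturation at 30 °C; 1 = growth at the plate median or of vehicle wells; lower values mean less growth of the strain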
Conditions: growth OD

Measured: normalized growth

Cc1cc(C)nc(NS(=O)(=O)c2ccc(N)cc2)n1
inactive: S. cerevisiae deletion strains, locus YJR066W, strain TOR1, active compounds read low 0.929 | S. cerevisiae deletion strains, locus YJR075W, strain HOC1, active compounds read low 0.98 | S. cerevisiae deletion strains, locus YKL009W, strain mrt4, active compounds read low 0.961 | S. cerevisiae deletion strains, locus YKL068W, active compounds read low 0.982 | S. cerevisiae deletion strains, locus YKL085W, strain MDH1 (second series), active compounds read low 0.971 | S. cerevisiae deletion strains, locus YKL085W, strain MDH1, active compounds read low 0.971 | S. cerevisiae deletion strains, locus YKL160W, strain elf1, active compounds read low 1 | S. cerevisiae deletion strains, locus YKL190W, strain CNB1, active compounds read low 1 | S. cerevisiae deletion strains, locus YKR001C, strain vps1, active compounds read low 0.98 | S. cerevisiae deletion strains, locus YKR026C, strain gcn3, active compounds read low 0.985 | S. cerevisiae deletion strains, locus YKR091W, strain srl3, active compounds read low 0.958 | S. cerevisiae deletion strains, locus YLL001W, strain dnm1, active compounds read low 1.03 | S. cerevisiae deletion strains, locus YLL026W, active compounds read low 0.993 | S. cerevisiae deletion strains, locus YLL041C, strain sdh2, active compounds read low 0.975 | S. cerevisiae deletion strains, locus YLR027C, strain aat2, active compounds read low 0.985 | S. cerevisiae deletion strains, locus YLR039C, strain RIC1, active compounds read low 0.981 | S. cerevisiae deletion strains, locus YLR058C, strain SHM2, active compounds read low 0.986 | S. cerevisiae deletion strains, locus YLR102C, strain apc9, active compounds read low 0.984 | S. cerevisiae deletion strains, locus YLR113W, strain HOG1, active compounds read low 0.975 | S. cerevisiae deletion strains, locus YLR221C, strain rsa3, active compounds read low 0.958 | S. cerevisiae deletion strains, locus YLR258W, strain gsy2, active compounds read low 0.977 | S. cerevisiae deletion strains, locus YLR262C, strain YPT6 (second series), active compounds read low 0.972 | S. cerevisiae deletion strains, locus YLR262C, strain YPT6, active compounds read low 0.986 | S. cerevisiae deletion strains, locus YLR268W, strain sec22, active compounds read low 0.952 | S. cerevisiae deletion strains, locus YLR320W, strain mms22, active compounds read low 0.957 | S. cerevisiae deletion strains, locus YLR330W, strain CHS5, active compounds read low 0.988 | S. cerevisiae deletion strains, locus YLR342W, strain FKS1 (second series), active compounds read low 0.999 | S. cerevisiae deletion strains, locus YLR342W, strain FKS1, active compounds read low 0.996 | S. cerevisiae deletion strains, locus YLR357W, strain rsc2, active compounds read low 0.975 | S. cerevisiae deletion strains, locus YLR370C, strain arc18, active compounds read low 0.984 | S. cerevisiae deletion strains, locus YLR371W, strain rom2, active compounds read low 0.961 | S. cerevisiae deletion strains, locus YLR384C, strain iki3, active compounds read low 0.985 | S. cerevisiae deletion strains, locus YLR418C, strain cdc73, active compounds read low 1.02 | S. cerevisiae deletion strains, locus YML016C, strain PPZ1, active compounds read low 0.995 | S. cerevisiae deletion strains, locus YML032C, strain rad52, active compounds read low 0.98 | S. cerevisiae deletion strains, locus YML120C, strain ndi1, active compounds read low 0.976 | S. cerevisiae deletion strains, locus YML124C, strain tub3, active compounds read low 0.981 | S. cerevisiae deletion strains, locus YMR058W, strain fet3, active compounds read low 0.986 | S. cerevisiae deletion strains, locus YMR078C, strain ctf18, active compounds read low 0.98 | S. cerevisiae deletion strains, locus YMR125W, strain sto1, active compounds read low 0.947 | S. cerevisiae deletion strains, locus YMR129W, active compounds read low 0.974 | S. cerevisiae deletion strains, locus YMR205C, strain PFK2, active compounds read low 0.988 | S. cerevisiae deletion strains, locus YMR223W, strain ubp8, active compounds read low 1.02 | S. cerevisiae deletion strains, locus YMR231W, strain pep5, active compounds read low 1.02 | S. cerevisiae deletion strains, locus YMR307W, strain GAS1, active compounds read low 1.02 | S. cerevisiae deletion strains, locus YNL067W, strain RPL9B, active compounds read low 0.996 | S. cerevisiae deletion strains, locus YNL071W, strain lat1, active compounds read low 0.973 | S. cerevisiae deletion strains, locus YNL128W, strain TEP1, active compounds read low 0.97 | S. cerevisiae deletion strains, locus YNL183C, strain NPR1, active compounds read low 0.967 | S. cerevisiae deletion strains, locus YNL209W, strain ssb2, active compounds read low 0.975 | S. cerevisiae deletion strains, locus YNL233W, strain BNI4, active compounds read low 0.997 | S. cerevisiae deletion strains, locus YNL248C, strain rpa49, active compounds read low 0.909 | S. cerevisiae deletion strains, locus YNL250W, strain rad50, active compounds read low 0.986 | S. cerevisiae deletion strains, locus YNL271C, strain bni1, active compounds read low 0.993 | S. cerevisiae deletion strains, locus YNL298W, strain CLA4, active compounds read low 0.963 | S. cerevisiae deletion strains, locus YNL307C, strain MCK1, active compounds read low 0.978 | S. cerevisiae deletion strains, locus YNL322C, strain KRE1 (second series), active compounds read low 0.971 | S. cerevisiae deletion strains, locus YNL322C, strain KRE1, active compounds read low 0.997 | S. cerevisiae deletion strains, locus YNR049C, strain mso1, active compounds read low 0.963 | S. cerevisiae deletion strains, locus YNR052C, strain pop2, active compounds read low 0.97 | S. cerevisiae deletion strains, locus YOL006C, strain TOP1, active compounds read low 1.07 | S. cerevisiae deletion strains, locus YOL012C, strain htz1 1.13 | S. cerevisiae deletion strains, locus YOL147C, strain pex11, active compounds read low 0.991 | S. cerevisiae deletion strains, locus YOR001W, strain rrp6, active compounds read low 1 | S. cerevisiae deletion strains, locus YOR061W, strain CKA2, active compounds read low 1 | S. cerevisiae deletion strains, locus YOR069W, strain VPS5, active compounds read low 0.988 | S. cerevisiae deletion strains, locus YOR070C, strain gyp1, active compounds read low 0.98 | S. cerevisiae deletion strains, locus YOR080W, strain dia2, active compounds read low 0.983 | S. cerevisiae deletion strains, locus YOR083W, strain WHI5, active compounds read low 0.983 | S. cerevisiae deletion strains, locus YOR106W, strain vam3, active compounds read low 1.02 | S. cerevisiae deletion strains, locus YOR136W, strain idh2, active compounds read low 0.996 | S. cerevisiae deletion strains, locus YOR144C, strain elg1, active compounds read low 0.991 | S. cerevisiae deletion strains, locus YOR184W, strain ser1, active compounds read low 0.979 | S. cerevisiae deletion strains, locus YOR231W, strain MKK1, active compounds read low 0.995 | S. cerevisiae deletion strains, locus YOR265W, strain rbl2, active compounds read low 0.981 | S. cerevisiae deletion strains, locus YOR270C, strain vph1, active compounds read low 0.97 | S. cerevisiae deletion strains, locus YOR290C, strain snf2, active compounds read low 0.943 | S. cerevisiae deletion strains, locus YOR316C, strain cot1, active compounds read low 0.971 | S. cerevisiae deletion strains, locus YPL051W, strain arl3, active compounds read low 0.995 | S. cerevisiae deletion strains, locus YPL078C, strain atp4, active compounds read low 0.99 | S. cerevisiae deletion strains, locus YPL106C, strain sse1, active compounds read low 0.914 | S. cerevisiae deletion strains, locus YPL240C, strain hsp82, active compounds read low 0.979 | S. cerevisiae deletion strains, locus YPL256C, strain CLN2, active compounds read low 0.954 | S. cerevisiae deletion strains, locus YPR119W, strain clb2, active compounds read low 0.978 | S. cerevisiae deletion strains, locus YPR141C, strain kar3, active compounds read low 0.973 | S. cerevisiae deletion strains, locus YPR163C, strain tif3, active compounds read low 0.981 | S. cerevisiae deletion strains, locus YPR167C, strain met16, active compounds read low 0.971 | S. cerevisiae deletion strains, strain wtn01, active compounds read low 0.981 | S. cerevisiae strains, strain wild type, active compounds read low 0.995
